Source: PubChem BioAssay
FLuc modulator – firefly luciferase modulation, counter-screen for miR-21 project; P08659; purified FLuc, Km substrates, luminescence inhibition; Potency, µM (highest dose often 57.5 µM), for the others: top-dose activity change, negative = inhibition, usual class: inhibitors; hit rate 6.9% among 360,000; AID 588342;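 also: plate controls were vehicle for no effect and reference inhibitor for full effect; nearly all actives have a fitted effect of over 55% in size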
Target sequence (P08659 whole entry, looked up): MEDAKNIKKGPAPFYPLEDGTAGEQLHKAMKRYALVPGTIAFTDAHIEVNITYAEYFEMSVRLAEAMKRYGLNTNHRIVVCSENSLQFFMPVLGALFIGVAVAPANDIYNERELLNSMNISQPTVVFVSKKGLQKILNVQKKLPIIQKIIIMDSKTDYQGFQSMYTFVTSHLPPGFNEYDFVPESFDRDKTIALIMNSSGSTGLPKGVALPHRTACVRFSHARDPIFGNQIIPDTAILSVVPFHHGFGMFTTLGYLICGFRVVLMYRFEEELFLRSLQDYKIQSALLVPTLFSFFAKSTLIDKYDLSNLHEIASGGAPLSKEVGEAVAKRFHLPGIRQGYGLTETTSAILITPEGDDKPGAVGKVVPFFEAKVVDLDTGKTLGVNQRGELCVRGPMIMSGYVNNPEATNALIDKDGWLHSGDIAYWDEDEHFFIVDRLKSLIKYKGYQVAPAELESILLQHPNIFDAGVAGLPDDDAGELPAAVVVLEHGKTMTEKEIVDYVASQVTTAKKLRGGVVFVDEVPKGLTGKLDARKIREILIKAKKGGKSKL
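Purified P. pyralis luciferase (10nM final) with 10uM D-luciferin and 10uM ATP (Km levels) in 50mM Tris acetate pH 7.5, 10mM Mg acetate, 0.01% Tween-20, 0.05% BSA; qHTS 6-point titration, ~60 µM downward; luminescence read.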
NPC1 prom act – activates the NPC1 promoter. Huh7 NPC1 promoter luciferase reporter, 24 h. Potency, µM (series often up to 9.22 µM), for the others: at the highest dose activation, actives largely listed as activators. hit rate 2.4% among 320,000. AID 485313; also: % of control where 0% means no effect; nearly all actives have a fitted effect of over 60% in size
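Stable NPC1-promoter luciferase Huh7 line; cpd (DMSO) 24 h, 37 °C, 5% CO2; Amplite luciferase reagent 10 min RT; luminescence readout. qHTS format.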
Rab9 promoter act – activators of Rab9 promoter; Potency, µM (top dose mostly 9.22 µM), inactives show at the top dose activation, negative = inhibition, most hits filed as activators; hit rate 2.8% among 320,000; AID 485297; Huh7 Rab9 promoter-luciferase reporter, luminescence, 24 h; also: % of control where 0% means no effect; nearly all actives have a fitted effect of over 60% in size
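Huh7 reporter line, Rab9 promoter upstream of luciferase. Compound exposure 24 h at 37 °C in reduced-serum medium with 10% FBS. Read-out: luminescence.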
ELG1 genotoxic – induces genotoxicity in HEK293T cells with luciferase-tagged ELG1. HEK293T ELG1-luciferase reporter, luminescence, 16 h. Potency, µM (series often up to 46 µM), inactives show at the highest dose activity change, positive = activation, hits mostly activators. hit rate 1.3% among 330,000. AID 504466; also: % of control where 0% means no effect; nearly all actives have a fitted effect of over 60% in size
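Genotoxic stress is detected as increased luminescence from luciferase-tagged ELG1 in HEK293T cells, measured with ONE-Glo after a 16 hr treatment at 37 °C.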
p53 reactivator – restores transcriptional activity of mutant p53. H1299 p53-A138V BP100-luciferase reporter, luminescence, 24 h. Potency, µM (highest dose often 92.2 µM), for inactives: at the top dose activity change, positive = activation, usual class: activators. hit rate 0.063% among 320,000. AID 504706; also: % of control where 0% means no effect; nearly all actives have a fitted effect of over 45% in size
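H1299 (p53-null), stable ts p53-A138V + BP100-Luc; 1000 cells/well, Opti-MEM/10% FBS; cpd 4 pt, 1:5; 24 h, 37 deg C, 5% CO2; detection reagent 10 min RT; luminescence.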
SMN2 splice enh – enhancers of SMN2 splice variant expression; HEK293 SMN2-luciferase splicing reporter, luminescence, 30-36 h; Potency, µM (series often up to 46.1 µM), without a hit: at the highest dose activity change, positive = activation, usual class: activators; hit rate 2.8% among 210,000; AID 1458; also: % of control where 0% means no effect; nearly all actives have a fitted effect of over 55% in size
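HEK293 cells carry an SMN2 minigene-luciferase reporter in which exon 7 inclusion puts luciferase in frame. Cells were seeded at 2000 cells/well, attached for 10-12 hours, then exposed to compounds for 30-36 hours at 37C before ONE-Glo luminescence.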
An asterisk follows results filed as active; ? = inconclusive; · = no result shown; ! = a repeat was not active; [ ] = dose if it differs, or a comment. An excerpt weighted towards active compounds, which were near 7.4% of everything screened. Calls follow the shape of the dose curve; as a rule, active = well fitted curve in the direction sought with a large enough effect; inconclusive = small, poorly fitted or top-dose-only effect, or another doubt; inactive = no such curve, though single readings can be large; an effect the other way counts as inactive or inconclusive. Potency is read from the fitted curve at half-maximal effect.

SMILES	FLuc modulator	NPC1 prom act	Rab9 promoter act	ELG1 genotoxic	p53 reactivator	SMN2 splice enh
O=C(NCC1CCCO1)c1csc(Nc2cccc3ccccc23)n1 (stereo not given)	21µM*	-30%	-28%	?	15%	·
NC(=O)CCn1c2ccccc2c2ccccc21	-3%	-1%	-18%	-4%	-6%	-2%
Cc1nn(C)cc1S(=O)(=O)Nc1ccc2c(c1)OCCO2	?	-4%	-1%	?	4%	-23%
CCn1c(SCC(=O)c2ccc3c(c2)OCCO3)nnc1C(C)C	?	?	?	3%	26%	21%
Cc1cccc(-c2c3c(=O)n(C)c(=O)n(C)c3cn2C(C)C)c1	1%	1%	-7%	1%	-5%	30%
Cc1ccc(-c2nnc(-c3cc(C)on3)o2)cc1	1.5µM*	0.79µM*	0.56µM*	3.3µM*	16%	·
O=C(Nc1nnc(S(=O)(=O)Nc2ccccc2)s1)c1ccccc1Cl	9.5µM*!	-3%	-2%	3%	0%	·
FC(F)Oc1ccc(N=C2SCC3CCCCN23)cc1 (stereo not given)	12µM*	2µM*	3.5µM*	?	?	·
Cc1ccc2c(c1)N(C(=O)CCC(=O)NCc1ccccc1Cl)CC(C)O2 (stereo not given)	-6%	·	·	·	·	·
CCCCCn1cnc2sc(CC)cc2c1=O	24µM*	?	2.8µM*	?	?	13µM*
COc1ccc(-n2c(O)c(C=Nc3ccccc3)c3ccccc3c2=O)cc1	0%	-2%	-9%	?	-3%	-3%
O=c1nc2sc3ccccc3n2c(=O)n1-c1ccc(Cl)c(Cl)c1	-4%	·	·	·	·	2%
O=C(CSc1ccc(-c2ccc(Br)cc2)nn1)N1CCOCC1	15µM*	30%	10%	-6%	13%	-13%
O=C(CCOc1ccccc1)N(Cc1cccnc1)c1nc2ccc(F)cc2s1	-11%	·	·	·	·	·
O=C(Nc1cccc(-c2ccc(N3CCCCC3)nn2)c1)c1ccco1	0.38µM*	4µM*	2.8µM*	1.6µM*	12%	·
CCc1ccc(NC(=O)N2CCC(c3ccccc3)C2)cc1 (stereo not given)	6.7µM*	1.1µM*	0.89µM*	?	12%	25µM*
CCC(NC(=O)Cc1c(C)c2cc3c(cc2oc1=O)OC(C)(C)CC3)C(=O)O (stereo not given)	21µM*	3.2µM*	2µM*	10%	?	·
CCOc1ccc2nc(N3CCN(C(=O)CS(=O)(=O)c4ccc(F)cc4)CC3)sc2c1	3µM*	·	·	·	·	·
COc1cc(/C=C2\SC(=S)N(NC(=O)c3ccc(O)cc3)C2=O)ccc1O	3µM*	3%	3%	10%	0%	·
CCc1cc2c(=O)n(-c3ccc(Br)cc3)cnc2s1	?	2.5µM*	2.5µM*	?	?	5µM*
Cc1ccc(-c2cc(C(=O)NCCc3ccccc3)c3ccccc3n2)cc1C	8.5µM*	·	·	·	·	·
O=C(O)CNS(=O)(=O)c1cccc(Cl)c1	2%	1%	-2%	0%	3%	·
COC(=O)C1=C(C(=O)OC)[C@@H]2N(C)c3ccc(OC)cc3[C@@]23C[C@@H](C(=O)OC)N(S(=O)(=O)c2ccc(C)cc2)C3=N1	·	·	·	·	·	-5%[9.22 µM]
COCCNc1nnc(SC(C)C(=O)Nc2c(C)n(C)n(-c3ccccc3)c2=O)s1 (stereo not given)	7%	-3%	0%	-2%	8%	·
COc1ccc(-c2csc(-c3ccccc3)n2)c(OC)c1	3.4µM*	?	?	4.6µM*	?	11µM*
SMILES	FLuc modulator	NPC1 prom act	Rab9 promoter act	ELG1 genotoxic	p53 reactivator	SMN2 splice enh
Cc1ccc(CNC(=O)c2nnn(Cc3ccc(F)cc3)c2N)cc1	-2%	·	·	·	·	6%
O=C(N/N=C/c1cn(Cc2ccccc2)c2ccccc12)c1cc(O)cc(O)c1	24µM*	-4%	-7%	3%	4%	·
O=C(Nc1ccccc1)N1CCC(c2ccccc2)C1 (stereo not given)	12µM*	1.6µM*	1.8µM*	?	?	18µM*
C=CCn1c(C)cc(C(=O)CSc2nnc(NC(C)C)s2)c1C	?	27%	15%	1%	0%	10%
Cc1cc(NC(=O)NC(=O)c2ccc(F)cc2F)n[nH]1	7.6µM*	0.5µM*	0.56µM*	?	-2%	11µM*
CCOC(=O)c1cc(-c2ccccc2)sc1N	21µM*	29%	?	15%	?	?
O=C(NC(=O)c1ccccc1F)OCc1ccc(Cl)cc1Cl	12µM*	8%	13%	2%	7%	·
CCN(CC(=O)NC(=O)NC1CCCC1)Cc1ccccc1	0%	-2%	-3%	0%	-4%	·
C[C@@H](C(=O)Nc1nc2ccc(F)cc2s1)N1C(=O)C2CC=CCC2C1=O (stereo not given in full)	-18%	13%	2%	3%	12%	31%
CC(C)Cc1ccc(S(=O)(=O)NCc2nc3cccnc3n2Cc2ccccc2)cc1	-16%	·	·	·	·	·
O=C1c2ccccc2NC(c2ccccc2)N1/N=C/c1ccccc1 (stereo not given)	?	2.5µM*	2.5µM*	20%	7%	25µM*
CN(C)C(=O)CCc1ccc2c3c([nH]c2c1)[C@]1(CCc2ccccc2)[C@@H](C(=O)N2CCCCC2)C[C@H](CC(=O)NC(C)(C)C)C(=O)N1CC3	·	·	·	-1%	7%	·
CCN(CC)C(=O)c1sc2nc(-c3ccc(OC)cc3)cn2c1C	7.6µM*	1.8µM*	?	?	?	?
CCCC(=O)c1ccc(N2CCCCCC2)c(F)c1	8.5µM*	3.2µM*	3.5µM*	?	40µM*	26%
C=CCn1c(=O)c(C(=O)Nc2ccccc2C(=O)OCC)c(O)c2ccccc21	6%	8%	7%	-6%	-10%	1%
COc1ccc(CNC(=O)c2cc3cccc4c3n2CC(C)S4)cc1OC (stereo not given)	-14%	·	·	·	·	·
